Test results: ChEMBL document CHEMBL4513216, “Probing the Open Global Health Chemical Diversity Library for Multistage-Active Starting Points for Next-Generation Antimalarials” (ACS Infect Dis, 2020)
Out of some 68,000 compounds screened, about 2,700 (4%) showed an effect of 50% or more. For the sample, strong results were picked, then their nearest neighbours and some compounds at random.

Each compound was assayed on Plasmodium berghei (assay: Screen against P. berghei liver stage (PbLuc), transformed with Luciferase, at 2uM). Settings: tested at 2 uM.
Format: functional, HepG2

| SMILES | INHIBITION |
| --- | --- |
| CC(C)n1cnc2c1C(C(=O)N1CCCC1)N(S(C)(=O)=O)CC2 (stereo not drawn) | 29.19% |
| CC(=O)N(Cc1ncc(C)o1)C1CCN(CCc2cnn(C)c2)C1 (stereo not drawn) | 9.83% |
| CN(Cc1ccco1)[C@@H]1CN(Cc2ccoc2)C[C@@H]2CCCO[C@@H]21 | -11.13% |
| O=C(c1cnccn1)N1CCN2C[C@H](OCc3ccccc3F)C[C@H]2C1 | -6.88% |
| CCc1noc(C(C)N2CCN(c3ccc(C#N)cn3)CC2)n1 (stereo not drawn) | -30.71% |
| Cn1cc(CCNC(=O)NC2CCS(=O)(=O)C2)cn1 (stereo not drawn) | 0.3% |
| CC(C)[C@@H]1CN(C(=O)NCc2ccco2)C[C@H]1N(C)C | 52.08% |
| CC1=N[C@@]2(CC[C@@H]3CN(Cc4ccc(C)cc4)C[C@@H]32)C(=O)N1CC1CC1 | 41.38% |
| CN1CCCC(CCC(=O)N2CCc3sc(C(=O)N(C)C)cc3C2)C1 (stereo not drawn) | 74.44% |
| Cc1cccc(C(=O)N2CC(=O)N(c3ccccc3Cl)CC2C)n1 (stereo not drawn) | 6.75% |
| COCCc1noc(CN2CCCC(Cn3nc(C)nc3C)C2)n1 (stereo not drawn) | 30.91% |
| Cc1ccc(C(=O)NC2CCCN(S(C)(=O)=O)C2)c(=O)[nH]1 (stereo not drawn) | -34.79% |
| CN1CCCC(CCC(=O)N2CCc3c(nc(CC4CC4)[nH]c3=O)C2)C1 (stereo not drawn) | 10.1% |
| CCCS(=O)(=O)N1CCC2(CCC(=O)N(Cc3ccccc3)C2)CC1 | 57.91% |
| CC(NC(=O)c1cccnc1N(C)C)c1ccccc1Br (stereo not drawn) | 20.32% |
| Cc1cnc(C)c(N2CCC(c3nnc(CN(C)C)n3C3CC3)CC2)n1 | -13.88% |
| CN1CCC(N(C)c2ccccc2CNCc2ccco2)CC1 | 24.6% |
| Cc1nc(CNCc2c(C)nn(C)c2N2CCOCC2)cs1 | -14.3% |
| Cc1cc(C(=O)N(CC(F)(F)F)C2CCOCC2)c(C)o1 | 7.68% |
| COC(=O)[C@H](C)NC(=O)Cc1c(C)nc2c(c1C)c(=O)[nH]n2C | -7.03% |
| COCC(=O)N1CC(c2csc(NC(C)=O)n2)C1 | 50.74% |
| O=C(NCC1CC1)C1CCC2(CCN(C(=O)c3ccncc3)CC2)O1 (stereo not drawn) | 52.36% |
| O=S(=O)(NCCn1ccc(-c2cccs2)n1)C1CC1 | -49.59% |
| O=C1CCCC2=Nc3nonc3NC(c3ccc(Cl)cc3Cl)C12 (stereo not drawn) | -53.9% |
| COc1ccc(Br)cc1NCC(=O)NC(C)(C#N)C1CC1 (stereo not drawn) | -0.46% |
| Cc1cccc(-n2nnnc2C(C)(C)Nc2ccccc2C)c1 | -20.72% |
| CCCS(=O)(=O)N1CCC2(CC1)CC(N1CCCC1)c1ccccc12 (stereo not drawn) | -21.74% |

| SMILES | INHIBITION |
| --- | --- |
| Cc1ccc(C(=O)N(C)CCOc2ccccc2F)c(=O)[nH]1 | 54.62% |
| COc1ccc(N(C)C(=O)C2CN(C)CCO2)cc1Cl (stereo not drawn) | -18.04% |
| O=C(Nc1ccccn1)NC(CCCO)c1ccccc1 (stereo not drawn) | -67.62% |
| O=C1NCC2(CCCN(Cc3cccnc3)C2)Oc2ccccc21 (stereo not drawn) | 24.06% |
| O=C(Nc1cccnc1)[C@H]1CN(Cc2ccccn2)C[C@H]2OCC[C@@H]12 | -43.55% |
| CCS(=O)(=O)c1ccc2oc([C@H]3CCN(Cc4ccncc4)C3)nc2c1 | 61.7% |
| O=C(c1cccnc1O)N(Cc1ccsc1)CC1CCCO1 (stereo not drawn) | -85.83% |
| Cc1ccc(CN2CCCC(c3cncc(C)n3)C2)cn1 (stereo not drawn) | -0.15% |
| COc1ccc(F)cc1C(=O)C1CCCN(Cc2cnc(C)s2)C1 (stereo not drawn) | 72.49% |
| O=S1(=O)c2cccnc2OC(COc2ccccc2)CN1CC1CC1 (stereo not drawn) | 22.01% |
| CCN(CC(F)(F)F)C(=O)C1CCCN(Cc2nc(C)c(C)o2)C1 (stereo not drawn) | 35.46% |
| CC(=O)N1CCc2[nH]cnc2C12CCN(C(=O)Cc1ccccn1)CC2 | 39.58% |
| O=C(NCCc1nnc2n1CCCCC2)N1CCC2(CCCC2)CC1 | 55.36% |
| Cc1nc(CNC2CCN(Cc3ccccc3)C2)sc1C (stereo not drawn) | 36.28% |
| CCOCC(=O)NCc1cc(C2CC2)n(C2CCCC2)n1 | 6.9% |
| CN1[C@H](Cn2cncn2)C[C@@H]2CN(Cc3cccc(C#N)c3)CC[C@@H]21 | 12.3% |
| COc1cc(C#N)ccc1OCC(=O)NS(=O)(=O)c1ccccc1 | -0.89% |
| CCN(C(=O)c1cc(C)nc2ccccc12)C1CC(=O)NC1=O (stereo not drawn) | 10.93% |
| O=S(=O)(c1cc(F)cc(F)c1)N1CCC(Oc2ccc(Cl)cn2)CC1 | 20.5% |
| CO[C@H]1CCN(Cc2cccs2)[C@@H]2CN(Cc3ccncc3)C[C@H]12 | -4.92% |
| CN(Cc1ccsc1)C(=O)c1ccc(C2CCCO2)s1 (stereo not drawn) | -15.11% |
| CC(O)CN(C)S(=O)(=O)c1ccc(C#N)cc1F (stereo not drawn) | 34.18% |
| COCCCNC(=O)c1cc(-c2cnc(N(C)C)nc2)cn1CC1CC1 | 58.6% |
| c1ccc(Cc2noc(CN3CCc4cncnc4C3)n2)cc1 | 56.02% |
| CCc1nc(CN(C)C2CCN(CCNS(=O)(=O)CC)C2)no1 (stereo not drawn) | 20.71% |
| CC(=O)N1CCN(C(=O)c2cnn(-c3ccccc3Cl)c2)CC1 | -90.79% |
